# Results taken from PubChem BioAssay (EPA / NIEHS).
# Results filed as inconclusive are left out. Calls of active or inactive are those of the source. Rule for the calls: active = hit-call score of the fitted dose curve at least 0.9, where 1 is the maximum; inconclusive = response in the unintended direction; inactive = score below 0.9.
# Columns and labels:
# [1] = molecular target: human Adenosine A1 Receptor (AdoRA1), ADORA1 (gene 134) (UniProt P30542); assay: NVS_GPCR_hAdoRA1: NovaScreen (NVS) G Protein-Coupled Receptor Assay for human Adenosine A1 Receptor (AdoRA1) (AID 2283254)
# Summary of the method: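 Hum. cortical membranes + radioligand, cmpd 1 h; filtration, scintillation count. Readout = decrease vs DMSO. Primary 25 uM dup; hits → conc. series.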
# [2] = molecular target: Adenosine receptor A1 (Bos taurus) (UniProt P28190); assay: NVS_GPCR_bAdoR_NonSelective: NovaScreen (NVS) G Protein-Coupled Receptor Assay for bovine Adenosine Receptor (AdoR), Non-selective Binding (AID 2283244)
# Summary of the method: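 Cell-free binding with membranes from bovine striatum: radioligand displaced by test chemical, read after 1 h by filtration and scintillation. Single-point 25 uM duplicate primary, 50 uM top concentration in follow-up curves, DMSO baseline.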
# [3] = molecular target: guinea pig Leukotriene D4 Receptor (LTD4), CYSLTR1 (gene 100135514) (UniProt Q2NNR5); assay: NVS_GPCR_gLTD4: NovaScreen (NVS) G Protein-Coupled Receptor Assay for guinea pig Leukotriene D4 Receptor (LTD4) (AID 2283248)
# Summary of the method: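 Guinea pig lung membrane preparation; bound radioligand measured by filter scintillation after 1 h, loss of signal versus DMSO marking displacement. Compounds tested at 25 uM in duplicate, hits retested to max 50 uM.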
# [4] = molecular target: human Serotonin, 5-Hydroxytryptamine Receptor 7 (5HT7), HTR7 (gene 3363) (UniProt P34969); assay: NVS_GPCR_h5HT7: NovaScreen (NVS) G Protein-Coupled Receptor Assay for human Serotonin, 5-Hydroxytryptamine Receptor 7 (5HT7) (AID 2283255);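 note: hits reduce specific radioligand binding relative to DMSO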
# Summary of the method: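 Filter-bound radioactivity counted after 1 h, with loss of specific radioligand binding fitted against DMSO. Membrane protein came from CHO cells expressing human 5HT7. Chemicals were tested first at 25 uM in duplicate, then in concentration series if active.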
# [5] = molecular target: human Adrenergic, Alpha 2c Receptor (Adra2C), ADRA2C (gene 152) (UniProt P18825); assay: NVS_GPCR_hAdra2C: NovaScreen (NVS) G Protein-Coupled Receptor Assay for human Adrenergic, Alpha 2c Receptor (Adra2C) (AID 2283259)
# Summary of the method: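 Screened first in duplicate at 25 uM, with actives then run as concentration series. Membranes from Sf9 cells were exposed for 1 h, and displacement of radioligand was counted after filtration, using DMSO as baseline.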
# [6] = molecular target: Beta-2 adrenergic receptor (Homo sapiens) (UniProt P07550); assay: NVS_GPCR_hAdrb2: NovaScreen (NVS) G Protein-Coupled Receptor Assay for human Adrenergic, Beta 2 Receptor (Adrb2) (AID 2283261)
# Summary of the method: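 Compounds screened in duplicate at 25 uM, then actives in concentration series. Human beta-2 receptor from CHO material, cell-free; radioligand displacement after 1 h measured by filtration and scintillation against DMSO baseline.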
# [7] = molecular target: human Serotonin, 5-Hydroxytryptamine Receptor 2A (5HT2A), HTR2A (gene 3356) (UniProt P28223); assay: NVS_GPCR_h5HT2A: NovaScreen (NVS) G Protein-Coupled Receptor Assay for human Serotonin, 5-Hydroxytryptamine Receptor 2A (5HT2A) (AID 2283249)
# Summary of the method: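 Radioligand displacement on human cortex tissue extract, counted by filtration and scintillation 1.5 h post-dosing. Initial single-concentration screen at 25 uM in duplicate, concentration series in follow-up; DMSO as baseline.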
# [8] = molecular target: human Serotonin, 5-Hydroxytryptamine Receptor 6 (5HT6), HTR6 (gene 3362) (UniProt P50406); assay: NVS_GPCR_h5HT6: NovaScreen (NVS) G Protein-Coupled Receptor Assay for human Serotonin, 5-Hydroxytryptamine Receptor 6 (5HT6) (AID 2283253)
# Summary of the method: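 Filter scintillation counting of radioligand displacement from HEK293-expressed 5HT6, 1 hour post-dose, with loss of signal relative to DMSO. Single 25 uM duplicates first, with concentration series for confirmation.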
# [9] = molecular target: Type-1 angiotensin II receptor (Homo sapiens) (UniProt P30556); assay: NVS_GPCR_hAT1: NovaScreen (NVS) G Protein-Coupled Receptor Assay for human Angiotensin II receptor type 1 (AT1) (AID 2283263)
# Summary of the method: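 Hits from a 25 uM duplicate screen (threshold e.g. 30% inhibition) were run in concentration-response with 50 uM top concentration. Displacement of specific radioligand from KAN-TS membrane preparations measured after 3 h by filter scintillation, DMSO as baseline.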
# [10] = molecular target: human Dopamine Receptor D4.4 (DRD4.4), DRD4 (gene 1815) (UniProt P21917); assay: NVS_GPCR_hDRD4.4: NovaScreen (NVS) G Protein-Coupled Receptor Assay for human Dopamine Receptor D4.4 (DRD4.4) (AID 2283264)
# Summary of the method: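 Filter-binding assay with a tritiated or iodinated ligand, cell-free receptor prepared from CHO, 1 hour. Loss of bound radioactivity versus DMSO; single 25 uM duplicate screen, then concentration-response for actives.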
# [11] = molecular target: human Dopamine Receptor D2 (DRD2), DRD2 (gene 1813) (UniProt P14416); assay: NVS_GPCR_hDRD2s: NovaScreen (NVS) G Protein-Coupled Receptor Assay for human Dopamine Receptor D2 (DRD2) (AID 2283266)
# Summary of the method: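 Test compound (25 uM, duplicate in the primary screen; concentration series at follow-up) competed with radioligand for human DRD2 in CHO-derived membrane protein. Filter-based scintillation counting was done 1.5 hours after dosing, with loss of signal analysed against DMSO.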
# [12] = system: guinea pig Leukotriene B4 Receptor (LTB4), gene 100379538; assay: NVS_GPCR_gLTB4: NovaScreen (NVS) G Protein-Coupled Receptor Assay for guinea pig Leukotriene B4 Receptor (LTB4) (AID 2283247)
# Summary of the method: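 Membranes from guinea pig spleen incubated 2 h with radioligand and compound; bound counts measured by filtration and scintillation. Screened first at 25 uM in duplicate, then actives titrated to a 50 uM top concentration relative to DMSO.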
# [13] = molecular target: human Endothelin Receptor Type A (ETA), EDNRA (gene 1909) (UniProt P25101); assay: NVS_GPCR_hETA: NovaScreen (NVS) G Protein-Coupled Receptor Assay for human Endothelin Receptor Type A (ETA) (AID 2283265)
# Summary of the method: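 Binding of radioligand to membrane protein extracted from SH-SY5Y cells was read by filtration and scintillation after 3 h. Compounds were screened at 25 uM in duplicate, with hits followed up in singleton concentration series to 50 uM.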
# [14] = molecular target: human Adrenergic, Beta 1 Receptor (Adrb1), ADRB1 (gene 153) (UniProt P08588); assay: NVS_GPCR_hAdrb1: NovaScreen (NVS) G Protein-Coupled Receptor Assay for human Adrenergic, Beta 1 Receptor (Adrb1) (AID 2283258)
# Summary of the method: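 Membranes/protein extracted from human neuroepithelioma cells, radioligand competition binding read by filtration and scintillation 2 h post-dose. Single 25 uM duplicate screen, then concentration-response follow-up; DMSO as negative control.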
# [15] = molecular target: guinea pig Opioid, Kappa 1 Receptor (OpiateK), OPRK1 (gene 100135587) (UniProt P41144); assay: NVS_GPCR_gOpiateK: NovaScreen (NVS) G Protein-Coupled Receptor Assay for guinea pig Opioid, Kappa 1 Receptor (OpiateK) (AID 2283252);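 note: active means reduced radioligand binding relative to DMSO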
# Summary of the method: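 Radioligand binding to kappa opioid receptor in guinea pig cerebellar membranes, read by filtration and scintillation at 2 h. Compounds first tested in duplicate at 25 uM, then actives in concentration series; signal loss fitted against DMSO.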
# [16] = system: bovine Histamine 1 Receptor (H1), gene 281231; assay: NVS_GPCR_bH1: NovaScreen (NVS) G Protein-Coupled Receptor Assay for bovine Histamine 1 Receptor (H1) (AID 2283246)
# Summary of the method: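 Hits from a 25 uM duplicate primary screen were retested in concentration series (top 50 uM); binding measured as scintillation-counted displacement of radioligand from bovine cerebellar membranes after 1 h, normalised to DMSO.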
# [17] = system: guinea pig Muscarinic, Peripheral (Mperiperal) Receptor, Non-selective Binding, gene 100379235; assay: NVS_GPCR_gMPeripheral_NonSelective: NovaScreen (NVS) G Protein-Coupled Receptor Assay for guinea pig Muscarinic, Peripheral (Mperiperal) Receptor, Non-selective Binding (AID 2283250)
# Summary of the method: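 Screened in duplicate at 25 uM, hits retested in concentration series to 50 uM max, using bladder membrane radioligand displacement from guinea pig. Filtration and scintillation counting 1 h post-dose, fitted relative to DMSO.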
# [18] = molecular target: human Adrenergic, Alpha 2A Receptor (Adra2A), ADRA2A (gene 150) (UniProt P08913); assay: NVS_GPCR_hAdra2A: NovaScreen (NVS) G Protein-Coupled Receptor Assay for human Adrenergic, Alpha 2A Receptor (Adra2A) (AID 2283257)
# Summary of the method: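 Displacement of a specific radioligand from HT29 membrane protein was counted by filter scintillation after 1 h. Compounds were screened in duplicate at 25 uM, and actives were retested in concentration series. Fitting was positive-direction against DMSO.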
# [19] = molecular target: human Adrenergic, Beta 3 Receptor (Adrb3), ADRB3 (gene 155) (UniProt P13945); assay: NVS_GPCR_hAdrb3: NovaScreen (NVS) G Protein-Coupled Receptor Assay for human Adrenergic, Beta 3 Receptor (Adrb3) (AID 2283262)
# Summary of the method: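 A cell-free filter binding assay read by scintillation counting, with displacement of a specific radioligand measured after 1 hour. The receptor source was SK-N-MC extracts (cells pretreated with isoproterenol and 8-bromo-cAMP). Compounds were first tested at 25 uM in duplicate and then in concentration series.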
# Sequence of human Serotonin, 5-Hydroxytryptamine Receptor 7 (5HT7), HTR7 (gene 3363) (P34969 whole entry, looked up): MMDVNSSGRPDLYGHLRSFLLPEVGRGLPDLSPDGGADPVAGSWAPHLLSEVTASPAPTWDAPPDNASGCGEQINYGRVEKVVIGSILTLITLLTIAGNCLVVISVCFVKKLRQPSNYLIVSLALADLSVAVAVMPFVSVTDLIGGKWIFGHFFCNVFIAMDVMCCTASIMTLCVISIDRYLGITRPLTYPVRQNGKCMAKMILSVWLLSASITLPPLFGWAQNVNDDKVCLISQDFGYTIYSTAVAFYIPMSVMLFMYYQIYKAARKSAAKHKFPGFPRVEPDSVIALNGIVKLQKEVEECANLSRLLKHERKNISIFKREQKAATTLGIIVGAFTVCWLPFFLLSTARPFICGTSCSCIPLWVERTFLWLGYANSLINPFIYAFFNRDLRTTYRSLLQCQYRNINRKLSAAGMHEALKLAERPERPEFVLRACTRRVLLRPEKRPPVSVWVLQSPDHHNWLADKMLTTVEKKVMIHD
# Sequence of human Adrenergic, Alpha 2c Receptor (Adra2C), ADRA2C (gene 152) (P18825 whole entry, looked up): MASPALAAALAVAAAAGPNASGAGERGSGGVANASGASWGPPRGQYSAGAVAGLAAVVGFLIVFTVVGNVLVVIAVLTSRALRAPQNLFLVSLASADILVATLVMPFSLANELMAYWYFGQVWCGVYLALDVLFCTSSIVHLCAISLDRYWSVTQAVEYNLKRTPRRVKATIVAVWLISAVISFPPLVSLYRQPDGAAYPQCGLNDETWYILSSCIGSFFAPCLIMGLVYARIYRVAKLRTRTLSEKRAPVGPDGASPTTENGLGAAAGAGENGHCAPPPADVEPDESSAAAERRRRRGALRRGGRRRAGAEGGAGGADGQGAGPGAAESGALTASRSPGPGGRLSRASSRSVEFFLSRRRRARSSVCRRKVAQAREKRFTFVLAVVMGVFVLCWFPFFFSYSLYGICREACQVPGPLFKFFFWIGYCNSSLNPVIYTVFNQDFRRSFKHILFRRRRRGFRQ
# Sequence of Beta-2 adrenergic receptor (Homo sapiens) (P07550 whole entry, looked up): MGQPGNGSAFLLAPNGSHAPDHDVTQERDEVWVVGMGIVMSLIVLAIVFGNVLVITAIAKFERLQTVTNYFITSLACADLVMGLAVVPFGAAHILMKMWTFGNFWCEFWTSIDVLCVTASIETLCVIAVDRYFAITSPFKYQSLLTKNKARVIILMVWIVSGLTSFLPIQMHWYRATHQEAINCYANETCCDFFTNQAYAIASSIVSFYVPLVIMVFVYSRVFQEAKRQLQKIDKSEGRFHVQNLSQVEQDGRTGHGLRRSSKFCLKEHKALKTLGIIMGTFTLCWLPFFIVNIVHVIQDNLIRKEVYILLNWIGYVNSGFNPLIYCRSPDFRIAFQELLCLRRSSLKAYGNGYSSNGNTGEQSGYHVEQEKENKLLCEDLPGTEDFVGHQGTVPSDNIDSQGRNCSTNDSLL
# Sequence of guinea pig Leukotriene D4 Receptor (LTD4), CYSLTR1 (gene 100135514) (Q2NNR5 whole entry, looked up): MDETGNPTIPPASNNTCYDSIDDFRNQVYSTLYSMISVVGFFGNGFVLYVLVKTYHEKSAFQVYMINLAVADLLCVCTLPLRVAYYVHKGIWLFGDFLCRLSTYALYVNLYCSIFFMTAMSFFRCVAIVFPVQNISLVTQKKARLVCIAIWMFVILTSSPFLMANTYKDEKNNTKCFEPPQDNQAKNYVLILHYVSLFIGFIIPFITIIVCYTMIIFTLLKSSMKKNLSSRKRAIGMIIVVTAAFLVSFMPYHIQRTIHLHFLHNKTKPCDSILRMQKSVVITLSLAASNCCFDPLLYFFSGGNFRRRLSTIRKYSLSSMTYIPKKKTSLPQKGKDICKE
# Sequence of human Adenosine A1 Receptor (AdoRA1), ADORA1 (gene 134) (P30542 whole entry, looked up): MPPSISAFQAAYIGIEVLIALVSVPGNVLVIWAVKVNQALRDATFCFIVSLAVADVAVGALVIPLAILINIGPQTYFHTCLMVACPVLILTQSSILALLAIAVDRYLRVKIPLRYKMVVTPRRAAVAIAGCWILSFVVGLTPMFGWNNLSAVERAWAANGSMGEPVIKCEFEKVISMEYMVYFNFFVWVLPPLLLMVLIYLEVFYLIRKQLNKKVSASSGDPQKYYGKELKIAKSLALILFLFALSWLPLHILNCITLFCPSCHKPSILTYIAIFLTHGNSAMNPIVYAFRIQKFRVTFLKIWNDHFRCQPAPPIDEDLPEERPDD
# Sequence of human Serotonin, 5-Hydroxytryptamine Receptor 2A (5HT2A), HTR2A (gene 3356) (P28223 whole entry, looked up): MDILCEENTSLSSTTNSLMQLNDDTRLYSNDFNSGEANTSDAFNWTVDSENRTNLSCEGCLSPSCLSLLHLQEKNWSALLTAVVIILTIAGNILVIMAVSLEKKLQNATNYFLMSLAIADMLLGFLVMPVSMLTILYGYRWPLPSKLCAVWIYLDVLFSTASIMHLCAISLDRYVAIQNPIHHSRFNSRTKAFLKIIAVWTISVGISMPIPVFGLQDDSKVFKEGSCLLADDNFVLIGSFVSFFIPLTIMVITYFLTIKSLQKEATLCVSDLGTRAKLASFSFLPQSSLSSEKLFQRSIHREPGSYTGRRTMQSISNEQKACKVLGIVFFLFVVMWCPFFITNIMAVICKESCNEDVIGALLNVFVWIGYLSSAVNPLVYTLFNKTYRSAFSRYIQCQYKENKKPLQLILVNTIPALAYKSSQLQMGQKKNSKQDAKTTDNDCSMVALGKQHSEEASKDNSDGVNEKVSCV
# Sequence of human Dopamine Receptor D2 (DRD2), DRD2 (gene 1813) (P14416 whole entry, looked up): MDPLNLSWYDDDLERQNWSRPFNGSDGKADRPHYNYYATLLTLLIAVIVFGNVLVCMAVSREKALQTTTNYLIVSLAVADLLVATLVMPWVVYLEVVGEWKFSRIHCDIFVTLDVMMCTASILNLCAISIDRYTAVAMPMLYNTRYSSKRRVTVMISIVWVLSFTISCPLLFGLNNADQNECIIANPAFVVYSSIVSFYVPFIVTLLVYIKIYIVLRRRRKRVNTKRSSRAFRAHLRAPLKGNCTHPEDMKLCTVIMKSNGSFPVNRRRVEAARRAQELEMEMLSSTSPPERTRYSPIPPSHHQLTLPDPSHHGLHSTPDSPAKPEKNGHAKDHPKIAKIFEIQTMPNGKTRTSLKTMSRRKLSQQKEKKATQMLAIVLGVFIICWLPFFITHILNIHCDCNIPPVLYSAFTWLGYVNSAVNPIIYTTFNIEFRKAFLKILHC
# Sequence of human Dopamine Receptor D4.4 (DRD4.4), DRD4 (gene 1815) (P21917 whole entry, looked up): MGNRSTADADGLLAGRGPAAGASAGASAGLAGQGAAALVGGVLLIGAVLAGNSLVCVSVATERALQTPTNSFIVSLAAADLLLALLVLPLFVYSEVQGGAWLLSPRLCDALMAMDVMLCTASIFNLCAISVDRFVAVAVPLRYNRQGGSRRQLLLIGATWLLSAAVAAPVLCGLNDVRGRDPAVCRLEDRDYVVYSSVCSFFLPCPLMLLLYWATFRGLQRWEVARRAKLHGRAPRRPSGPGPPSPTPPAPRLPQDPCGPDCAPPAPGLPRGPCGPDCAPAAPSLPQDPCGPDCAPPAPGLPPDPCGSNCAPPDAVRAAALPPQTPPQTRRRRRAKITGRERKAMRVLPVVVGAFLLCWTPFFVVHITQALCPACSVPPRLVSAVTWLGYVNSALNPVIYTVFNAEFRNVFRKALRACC
# Sequence of human Adrenergic, Beta 1 Receptor (Adrb1), ADRB1 (gene 153) (P08588 whole entry, looked up): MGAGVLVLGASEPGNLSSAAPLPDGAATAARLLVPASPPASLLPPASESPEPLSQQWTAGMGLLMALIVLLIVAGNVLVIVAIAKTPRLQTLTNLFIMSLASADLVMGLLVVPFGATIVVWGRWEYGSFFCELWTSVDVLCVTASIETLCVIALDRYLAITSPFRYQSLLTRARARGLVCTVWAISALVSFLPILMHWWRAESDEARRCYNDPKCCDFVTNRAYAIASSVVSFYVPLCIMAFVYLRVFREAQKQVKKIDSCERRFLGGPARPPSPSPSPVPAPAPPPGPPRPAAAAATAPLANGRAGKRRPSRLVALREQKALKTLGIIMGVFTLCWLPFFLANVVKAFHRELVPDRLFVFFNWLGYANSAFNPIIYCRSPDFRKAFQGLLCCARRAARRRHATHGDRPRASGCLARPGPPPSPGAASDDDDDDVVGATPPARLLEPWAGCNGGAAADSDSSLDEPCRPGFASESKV
# Sequence of guinea pig Opioid, Kappa 1 Receptor (OpiateK), OPRK1 (gene 100135587) (P41144 whole entry, looked up): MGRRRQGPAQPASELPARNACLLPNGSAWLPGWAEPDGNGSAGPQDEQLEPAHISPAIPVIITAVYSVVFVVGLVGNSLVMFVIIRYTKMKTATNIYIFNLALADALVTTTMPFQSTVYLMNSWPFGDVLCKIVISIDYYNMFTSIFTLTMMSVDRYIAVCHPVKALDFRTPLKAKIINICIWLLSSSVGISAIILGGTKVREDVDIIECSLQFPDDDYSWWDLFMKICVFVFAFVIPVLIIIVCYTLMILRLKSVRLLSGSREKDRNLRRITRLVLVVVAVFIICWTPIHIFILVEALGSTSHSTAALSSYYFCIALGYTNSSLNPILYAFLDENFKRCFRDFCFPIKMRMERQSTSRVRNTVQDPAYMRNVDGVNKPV
# Sequence of human Adrenergic, Alpha 2A Receptor (Adra2A), ADRA2A (gene 150) (P08913 whole entry, looked up): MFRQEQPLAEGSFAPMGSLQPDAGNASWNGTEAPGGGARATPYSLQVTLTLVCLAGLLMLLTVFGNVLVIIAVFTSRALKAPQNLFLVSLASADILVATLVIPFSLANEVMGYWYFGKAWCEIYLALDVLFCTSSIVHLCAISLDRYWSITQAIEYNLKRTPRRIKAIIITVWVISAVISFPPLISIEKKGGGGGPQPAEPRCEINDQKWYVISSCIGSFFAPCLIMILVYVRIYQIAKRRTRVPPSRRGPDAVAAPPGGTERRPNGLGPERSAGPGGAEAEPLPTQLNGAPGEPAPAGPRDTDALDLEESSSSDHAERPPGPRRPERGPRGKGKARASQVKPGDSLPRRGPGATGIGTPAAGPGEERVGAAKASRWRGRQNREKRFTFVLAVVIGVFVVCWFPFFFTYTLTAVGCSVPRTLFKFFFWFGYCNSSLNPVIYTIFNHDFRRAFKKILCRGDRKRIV
structure (smiles),measurement,setting,value
COc1ccc(-n2nc(C(F)F)cc2-c2ccc(S(C)=O)cc2)cc1 (stereo not drawn),AC50,[1],5.7 µM (active)
CCOc1cccc(-n2cc(C(=O)N3CCN(c4cc(C(=O)O)c5ccccc5c4)CC3)nc2-c2ccc(C)cc2)c1,outcome,[2],inactive
same,AC50,[3],19.8 µM (active)
same,AC50,[1],14.3 µM (active)
same,AC50,[4],23.8 µM (active)
same,AC50,[5],12.3 µM (active)
same,AC50,[6],6.36 µM (active)
CCc1cc(SCc2sc(-c3ccc(C(F)(F)F)cc3)nc2CN2CCN(c3ccc(OC)cc3)CC2)ccc1OCC(=O)O,outcome,[3],inactive
same,outcome,[7],inactive
same,AC50,[8],37.3 µM (active)
same,AC50,[4],4.32 µM (active)
same,AC50,[5],2.63 µM (active)
same,outcome,[6],inactive
same,AC50,[9],9.64 µM (active)
same,AC50,[10],6.77 µM (active)
same,AC50,[11],4.08 µM (active)
COc1ccc(/C=C/S(=O)(=O)NC(=O)c2ccc(C)cc2Cl)cc1,outcome,[12],inactive
O=C1CCCCCN1,outcome,[13],inactive
CCCCCCc1ccc(O)cc1O,AC50,[4],25 µM (active)
same,AC50,[14],25 µM (active)
same,AC50,[5],6.31 µM (active)
Cn1c(=O)cc(Oc2ccc(F)cc2F)c2cnc(NCC(C)(C)O)nc21,outcome,[15],inactive
COc1cccc(-c2ccc(/C=C\CN3CCCCCC3)cc2Cl)c1,AC50,[16],8.81 µM (active)
same,AC50,[7],15.8 µM (active)
same,AC50,[17],11.1 µM (active)
same,AC50,[4],17.5 µM (active)
same,AC50,[18],8.54 µM (active)
same,AC50,[14],22.6 µM (active)
same,AC50,[5],0.401 µM (active)
same,AC50,[6],26.4 µM (active)
same,outcome,[19],inactive
same,AC50,[10],10.2 µM (active)
same,AC50,[11],8.5 µM (active)
